In PMC7826789 (International Journal of Molecular Sciences, 2021):

These compounds were tested on TNK1. Conditions: Compound Concentration (nM):1000.
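Also: KINOMEscan scanMAX binding as percent activity remaining versus control; lower means stronger binding.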

Compound	Percent Control [%]
CN1CCN(C(=O)c2ccc(NC(=O)Nc3ccc(N(C)c4ccnc(Nc5ccc(CS(C)(=O)=O)cc5)n4)cc3)cc2)CC1.Cl [GW830263A]	6.7
COc1cc2ncnc(Nc3ccc4c(cnn4Cc4ccccc4)c3)c2cc1OC.Cl [GW282449A]	100
CC1=C(C(=O)Nc2ccc3[nH]ncc3c2)C(c2ccc3ccccc3c2)CC(=O)N1 (stereo not shown) [GSK270822A]	68
O=C(Nc1n[nH]c2nc(-c3ccc(O)cc3)c(Br)cc12)C1CC1 [SB-725317]	100
CCS(=O)(=O)c1ccc(OC)c(Nc2ncc(-c3cccc(F)c3)o2)c1 [GW621970X]	38
COc1ccc2cc(-c3c(-c4ccncc4)nc(-c4ccc(S(C)(=O)=O)cc4C)n3C)ccc2c1 [SB-633825]	57
COc1ccccc1-c1cc(/C=C2\C(=O)Nc3ncc(Br)cc32)cc(Br)c1O [GW442130X]	97
CN(C)c1cc2c(Nc3ccc4c(cnn4Cc4ccccc4)c3)ncnc2cn1 [GW282974X]	93
COc1ccc2[nH]c3c4[nH]c5ccc(OC)cc5c4c4c(c3c2c1)C(=O)NC4=O [GW296115X]	29
COc1cccc(-n2ncc3c(N/N=C/c4ccncc4)ncnc32)c1 [GW784752X]	88
CC1=C(C(=O)Nc2ccc3[nH]ncc3c2)C(c2ccc(Cl)c(Cl)c2)CC(=O)N1 (stereo not shown) [GSK299115A]	82
COc1ccc(COc2ccc(Cc3cnc(N)nc3N)cc2OC)cc1 [GW632580X]	73
NS(=O)(=O)c1ccc(N/N=C2\C(=O)Nc3ccc(Cl)cc32)cc1 [GW280670X]	100
COc1cccc(-c2c[nH]c3c(N/N=C/c4ccncc4)ncnc23)c1 [GW814408X]	100
COC(=O)Nc1nc2ccc(Oc3ccc(NC(=O)Nc4cc(C(F)(F)F)ccc4F)cc3)cc2s1.Cl [GW693917A]	37
COc1ccc2c(-c3ccnc(Nc4cccc(OC(F)(F)F)c4)n3)cnn2n1 [GW810372X]	100
NS(=O)(=O)c1ccc(N/N=C2\C(=O)Nc3ccc(-c4cnco4)cc32)cc1 [GW276655]	52

Compound	Percent Control [%]
Cl.c1ccc(Cc2nc3ccc(Nc4ncnc5ccccc45)cc3[nH]2)cc1 [GR269666A]	100
C/C(Nc1ccc(S(N)(=O)=O)cc1)=C1/C(=O)Nc2ccccc21 [GW335962X]	100
COc1cc(N2CCN(C(C)C)CC2)ccc1Nc1nc(Nc2ccc(F)cc2C(=O)NC[C@@H](O)CO)c2cc[nH]c2n1 [GSK1392956A]	18
Nc1ncnc2occ(-c3ccc(NC(=O)Nc4cc(C(F)(F)F)ccc4F)cc3)c12 [GW770249X]	85
CC(C)COC(=O)c1ccc2c(c1)/C(=C/Nc1ccc(S(N)(=O)=O)cc1)C(=O)N2 [GW416981X]	100
Cl.O=C(Nc1ccc(Oc2ccc3[nH]c(NC(=O)c4ccccc4)nc3c2)cc1)Nc1cc(C(F)(F)F)ccc1F [GW709042A]	66
CCc1ccc(Oc2nccc(-c3c(-c4ccc(F)cc4)ncn3C3CCNCC3)n2)cc1 [SB-242719]	80
COc1cc(C)c(N(C)C(=O)CN(C)C)cc1Nc1nc(Nc2cccc(F)c2C(N)=O)c2cc[nH]c2n1 [GSK2219385]	83
NS(=O)(=O)c1ccc(Nc2ncc(-c3ccccc3)o2)cc1 [GW572399X]	100
CCS(=O)(=O)c1ccc(OC)c(Nc2ncc(-c3cccc(OC)c3)o2)c1 [GW580509X]	30
C[C@@H](Oc1cc(-n2cnc3ccc(OC4CCN(C)CC4)cc32)sc1C(N)=O)c1ccccc1Cl [GSK579289A]	76
COc1cc2ncn(-c3cc(O[C@H](C)c4ccccc4Cl)c(C(N)=O)s3)c2cc1OC [GSK237701A]	82
O=C1Nc2ccc(C(=O)c3ccco3)cc2C1=Cc1cc(Cl)c(O)c(Cl)c1 [GW406108X]	79
Cc1cc(O)cc(C)c1/C=C/c1cncc(C(N)=O)c1 [GW435821X]	100
COc1cc(/C=N/Nc2ncnc3[nH]ncc23)ccc1O [GW578748X]	100
COc1cc(C=NNc2ncnc3c2cnn3-c2ccccc2)ccc1O [GW513184X]	67
NS(=O)(=O)c1ccc(N/N=C2\C(=O)Nc3ccc(C(=O)NCCc4c[nH]cn4)cc32)cc1 [GW300660X]	100
